What follows are compounds tested against Hexose transporter 1 (Plasmodium falciparum) (UniProt O97467) (assay: ST_JUDE_LEISH: Cytotoxicity at 2uM final concentration against transgenic Leishmania Mexicana promastigotes LmPfHT that are glucose transport deficient and complemented with the Plasmodium falciparum hexose transporter. Activity is measured by DNA content using SYBR green in vitro).
Format: functional

Compound | inhibition
COc1ccc(NC(=O)[C@H](CC(C)C)Nc2ccnc(NCCc3ccc(F)cc3)n2)cc1 | 1.43%
FC(F)(F)c1cccc(CNCC2CCN(CC3CCCCC3)CC2)c1 | -0.13%
Cc1cccc(CN2CCCN(Cc3ccc(C(=O)Nc4ccc(C)c(F)c4)cc3)CC2)c1 | 4.06%
N=C(NCCc1ccc(Cl)c(Cl)c1)c1ccc2ccccc2c1 | -1.48%
O=c1cc(NCCCNCc2ccc(Cl)c(Cl)c2)[nH]c2ccc(C(F)(F)F)cc12 | 1.67%
Cc1cccc(CCNC(=O)c2cc(Br)cc(N3CCN(c4ccncc4)CC3)c2)c1 | 2.44%
Cc1ccc(CN2CCCN(Cc3ccc(C(=O)Nc4ccc(Cl)cc4)cc3)CC2)s1 | 2.74%
O=C(/C=C/c1ccc(Cl)c(Cl)c1)NCCCCCN1CCC(NC(=O)Nc2cc(Cl)ccc2Cl)CC1 | 8.99%
Cc1ccc(NC(=N)Nc2ncccc2OCc2c(F)cccc2Cl)cc1 | 7.97%
O=C(Cc1ccc(Cl)cc1)Nc1cc(Cl)ccc1Cn1cnc(N2CCNCC2)cc1=O | -0.28%
CN(CC(=O)Nc1ccc(F)cc1)C(=O)c1ccc(-c2ccc(F)cc2)o1 | 7.16%
CCn1ncc2c(NC3CCOCC3)c(CNC(=O)c3ccnn3C)c(C)nc21 | 2.89%
COc1ccc(N(C)Cc2cnc3nc(N)nc(N)c3n2)cc1 | 1.84%
N#Cc1ccc2c(c1)CCN(CCC1CCC(NC(=O)/C=C/c3c[nH]c4c(Br)cccc34)CC1)CC2 (stereo unspecified) | 15.6%
COCCOc1cccc(CN2CCC(c3cc4nc(C)cc(C(F)(F)F)n4n3)C2)c1 (stereo unspecified) | 4.65%
COc1c(C2CCN(CCCCNC(=O)c3ccc(-c4ccc(NC(=O)C(F)(F)F)cc4)cc3)CC2)ccc2c1CCCC2 | 4.26%

Reference: ChEMBL document CHEMBL3433997, “St. Jude Leishmania screening dataset” (2016)
